Here are results for 20 molecules from the supplement of paper PMC12297408.

Counter-ions that a name gives are not always drawn.

The test system of the first assay is Plasmodium falciparum NF54/iGP1_RE9H ulg8 stage V gametocytes. Description: gametocyte viability (luciferase signal relative to DMSO control) (% of DMSO control); higher = less gametocytocidal activity, active = 50 or less. As to conditions: concentration: 1 µM; exposure time: 72 h. The protocol:
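Synchronous P. falciparum NF54/iGP1_RE9H ulg8 mature stage V gametocytes (day 12) were exposed to Cayman Epigenetics Screening Library compounds at 10 µM or 1 µM for 72 h at 37 °C. Viability was read as RE9H luciferase bioluminescence, normalised to DMSO plate controls (100%); 50 µM methylene blue was the positive control.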
In the case of `COc1cc2c(NC3CCN(CC4CCCCC4)CC3)nc(N3CCCN(C(C)C)CC3)nc2cc1OCCCN1CCCCC1`, the gametocyte viability is 60.9 (inactive).

Consider `NC(=O)[C@H](CCCN=C(N)CCl)NC(=O)c1ccccc1` [Cl-Amidine (hydrochloride)], for which the gametocyte viability is 104 (inactive).

For `Nc1nc(=S)c2[nH]cnc2[nH]1` [6-Thioguanine], the gametocyte viability was 90.1 (inactive).

Turning to `O=C(O)c1ccc(CN2CCC(CN[C@@H]3C[C@H]3c3ccccc3)CC2)cc1`, the gametocyte viability was 86.7 (inactive).

`Cc1ccc(NC2=CC(=O)c3sc(C)nc3C2=O)cc1` [Ryuvidine]: the gametocyte viability was 59.2 (inactive).

Turning to `COc1cc2c(NC3CCN(C)CC3)nc(N3CCCN(C)CC3)nc2cc1OCCCN(C)C`, the gametocyte viability is 89.8 (inactive).

As to `CC(C)C(=O)SCCCCCCC(=O)Nc1nc(-c2ccccc2)cs1`, the gametocyte viability was 82.8 (inactive).

Regarding `C#CCC(CCCCCC)C(=O)O` (stereo not given) [2-hexyl-4-Pentynoic Acid], the gametocyte viability was 89.2 (inactive).

For the molecule `COc1cc2nc(N3CCCC3)nc(NCCCCCN3CCCC3)c2cc1OC`, the gametocyte viability was 92.2 (inactive).

Turning to `CC(=O)Nc1ccc(NC(=S)NC(=O)c2ccc(C(C)(C)C)cc2)cc1` [Tenovin-1], the gametocyte viability is 81.3 (inactive).

Turning to `O=C(CCCCCCSc1ccc2ccccc2c1)NO`, the gametocyte viability is 84.8 (inactive).

For the molecule `COc1cc2c(cc1NS(=O)(=O)c1ccc(Br)cc1C)n(C)c(=O)n2C`, the gametocyte viability is 89 (inactive).

Regarding `CC(C(=O)Nc1cccc(/N=C/c2c(O)ccc3ccccc23)c1)c1ccccc1` (stereo not given) [Salermide], the gametocyte viability is 88.8 (inactive).

Take `CCOC(=O)C1=CN(Cc2ccccc2)C=C(C(=O)OCC)C1c1ccccc1`: the gametocyte viability was 80.7 (inactive).

For the molecule `N[C@H]1C[C@@H]1c1ccc(-c2cccc(O)c2)cc1`, the gametocyte viability was 92.2 (inactive).

Regarding `CCCCN(Cc1ccc(C(=O)NO)cc1)C(=O)Nc1ccccc1` [Nexturastat A], the gametocyte viability was 103 (inactive).

`Nc1ccccc1NC(=O)CCCCCC(=O)Nc1ccccc1`: the gametocyte viability is 88.7 (inactive).

Turning to `O=Nc1ccc(O)c2ncccc12` [5-Nitroso-8-quinolinol], the gametocyte viability is 88.4 (inactive).

For `CCOC(=O)Nc1cc(-c2ccc(C)c(NS(C)(=O)=O)c2)nn2c(C)nnc12` [Bromosporine], the gametocyte viability is 86.5 (inactive).

Consider `Cn1cc(CNCC2CCN(c3ncc(C(=O)NO)cn3)CC2)c2ccccc21`, for which the gametocyte viability is 62 (inactive).

The same assay, now with this note: concentration: 10 µM; exposure time: 72 h.
For the molecule `COc1cc2c(NC3CCN(CC4CCCCC4)CC3)nc(N3CCCN(C(C)C)CC3)nc2cc1OCCCN1CCCCC1`, the gametocyte viability is 14.7 (active).

Consider `NC(=O)[C@H](CCCN=C(N)CCl)NC(=O)c1ccccc1` [Cl-Amidine (hydrochloride)], for which the gametocyte viability is 98.5 (inactive).

On to `Nc1nc(=S)c2[nH]cnc2[nH]1` [6-Thioguanine], for which the gametocyte viability was 94.6 (inactive).

Regarding `O=C(O)c1ccc(CN2CCC(CN[C@@H]3C[C@H]3c3ccccc3)CC2)cc1`, the gametocyte viability was 88.4 (inactive).

As to `Cc1ccc(NC2=CC(=O)c3sc(C)nc3C2=O)cc1` [Ryuvidine], the gametocyte viability was 19.2 (active).

In the case of `COc1cc2c(NC3CCN(C)CC3)nc(N3CCCN(C)CC3)nc2cc1OCCCN(C)C`, the gametocyte viability was 84 (inactive).

Consider `CC(C)C(=O)SCCCCCCC(=O)Nc1nc(-c2ccccc2)cs1`, for which the gametocyte viability was 79.7 (inactive).

On to `C#CCC(CCCCCC)C(=O)O` (stereo not given) [2-hexyl-4-Pentynoic Acid], for which the gametocyte viability was 95.4 (inactive).

In the case of `COc1cc2nc(N3CCCC3)nc(NCCCCCN3CCCC3)c2cc1OC`, the gametocyte viability is 18.9 (active).

For the molecule `CC(=O)Nc1ccc(NC(=S)NC(=O)c2ccc(C(C)(C)C)cc2)cc1` [Tenovin-1], the gametocyte viability was 81.9 (inactive).

Take `O=C(CCCCCCSc1ccc2ccccc2c1)NO`: the gametocyte viability was 84.6 (inactive).

In the case of `COc1cc2c(cc1NS(=O)(=O)c1ccc(Br)cc1C)n(C)c(=O)n2C`, the gametocyte viability is 86.4 (inactive).

Consider `CC(C(=O)Nc1cccc(/N=C/c2c(O)ccc3ccccc23)c1)c1ccccc1` (stereo not given) [Salermide], for which the gametocyte viability was 88.4 (inactive).

On to `CCOC(=O)C1=CN(Cc2ccccc2)C=C(C(=O)OCC)C1c1ccccc1`, for which the gametocyte viability is 77.6 (inactive).

Turning to `N[C@H]1C[C@@H]1c1ccc(-c2cccc(O)c2)cc1`, the gametocyte viability was 79.4 (inactive).

Regarding `CCCCN(Cc1ccc(C(=O)NO)cc1)C(=O)Nc1ccccc1` [Nexturastat A], the gametocyte viability was 67.7 (inactive).

As for `Nc1ccccc1NC(=O)CCCCCC(=O)Nc1ccccc1`, the gametocyte viability is 96.1 (inactive).

For `O=Nc1ccc(O)c2ncccc12` [5-Nitroso-8-quinolinol], the gametocyte viability is 11.5 (active).

Turning to `CCOC(=O)Nc1cc(-c2ccc(C)c(NS(C)(=O)=O)c2)nn2c(C)nnc12` [Bromosporine], the gametocyte viability was 83.1 (inactive).

As to `Cn1cc(CNCC2CCN(c3ncc(C(=O)NO)cn3)CC2)c2ccccc21`, the gametocyte viability was 66.3 (inactive).
